Experimental data: PubChem BioAssay
“And” between values parts separate entries of the source, which are not always exact repeats. Identical values can stand only once. For some of these results: Entries with a potency or affinity are not part of this list. The source made the active and inactive calls. Unless noted, no stated cut-off is given here; in the data, active means parasite load remaining mostly below about 12% (no sharp cut-off); inactive means mostly above about 10%.

What was measured:
[1] = blockers of polyQ-driven CASP3 activation – cell-based (AID 1583); settings: polyglutamine-induced caspase-3 activation, cell assay; stronger effect = higher value;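 tested at 10 µM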
[2] = yeast 75Q aggregation reduction – 75Q-TubU reporter (AID 1593); settings: Yeast 75Q polyglutamine aggregation reporter
[3] = restoration of touch response, mutant HTT neurons – whole organism, C. elegans mechanosensory neurons, N-terminal huntingtin (AID 1599); settings: C. elegans polyQ-huntingtin mechanosensory neurons, stronger effect = higher value
[4] = blockers of cytochrome c efflux from mitochondria – biochemical, purified mitochondria (AID 1603); settings: stronger effect = lower value;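 further: mouse liver mitochondria challenged with calcium chloride; signal normalized to the plate average as 100%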
[5] = polyglutamine aggregate formation blockers (AID 1604); settings: polyglutamine-induced protein aggregation inhibition assay; stronger effect = higher value; tested at 2.5 µM
[6] = glutamate transport activators, MN-1 cells, MN-1 cell line (AID 1612); settings: MN-1 motor neuron cells, stronger effect = higher value;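 further: tested at 1 µM final; 0% = mean of DMSO vehicle wells on each plate; positive means more glutamate uptake than control and negative means less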
[7] = GFP-Q80 aggregate reduction, neuronal-like cells, cell-based, NGF-treated PC12, GFPQ80 (AID 1614); settings: PC12 NGF-treated GFP-polyQ80 inclusion reduction;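 further: lower means fewer inclusions and 0 means no inclusions at all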
[8] = 75Q-TubH aggregate inhibition, S. cerevisiae, yeast (AID 1616); settings: S. cerevisiae 75Q-TubH polyglutamine aggregation suppression; stronger effect = higher value
[9] = compounds altering circadian rhythm period length – cell-based, LOPAC library, luminescence reporter (AID 2774; call rule not given here;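 further: values are relative to mean of DMSO wells on each plate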); settings: circadian reporter cells, at 7 µM, actives lie on both sides
[10] = test system: Hepatitis C virus NS3 helicase; assay: blockers of NS3h binding to ssDNA – biochemical, fluorescence polarization, LOPAC1280 library, primary screen (AID 687035; in the data active means inhibition above about 37%); settings: Purified HCV NS3 helicase, Cy5-dT15 ssDNA binding fluorescence polarization; stronger effect = higher value; concentration not given here
[11] = target: 6-phosphogluconate dehydrogenase, decarboxylating (Homo sapiens) (UniProt P52209); assay: inhibition of human phosphogluconate dehydrogenase – biochemical, recombinant enzyme, NADPH absorbance, primary screen (AID 1159550;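 active means at least 20% inhibition of 6-phosphogluconate dehydrogenase activity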); settings: recombinant 6PGD, NADPH absorbance 341 nm; at 10 µM; stronger effect = higher value
[12] = EMT-state selective cytotoxicity in co-culture – imaging, PC-3E GFP, TEM4-18 mCherry, primary screen (AID 1345086;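 active means compounds killing one labelled cell type while sparing the other, by normalised counts and ratio limits, not self-fluorescent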;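 on all read-outs here: cells exposed to compound for 72 h before imaging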;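 on red/green cell ratio (normalised): normalised mesenchymal count divided by normalised epithelial count so high means epithelial killing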); settings: PC-3E GFP / TEM4-18 mCherry co-culture, imaging cell counts, at 1 µM; for red/green cell ratio (normalised): actives lie on both sides, counts scaled to control wells, 1 = unselective
[13] = viability loss with induced miR-34 in A549 – imaging, A549 dox-inducible miR-34, nuclei and caspase counts, primary screen (AID 1347080;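 active means compounds whose cell count with miR-34 switched on is under 0.7 times the count with it off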); settings: A549 miR-34 inducible, Hoechst nuclei count, 48 h
[14] = blockers of cellular phospholipid synthesis – cell-based, LOPAC library, screen 4, primary screen (AID 1347384; call rule not given here); settings: animal cells, phospholipid biosynthesis inhibition screen; at 10 µM
[15] = galactose survival enhancers in mitochondrial complex I cybrids – cell-based, galactose medium, ATP luminescence, primary screen (AID 1645843;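 active means z-score of at least 1.8 in each of two replicates, scored against plate mean and spread of sample wells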;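 further: positive z means more ATP and so rescue of galactose-driven cybrid death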); settings: complex I mutant cybrid cells, 72 h, stronger effect = higher value
[16] = P. berghei load reduction in hepatocytes – cell-based, HepG2, luciferase luminescence, HepG2 viability, primary screen (AID 624349);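 further: 100% = mean of DMSO negative control wells on the same plate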; settings: P. berghei liver stage in HepG2, luciferase luminescence, concentration not given here; parasite load remaining: stronger effect = lower value; viability: measured here: HepG2 viability without parasites
[17] = MELAS cybrid and Rieske KO viability enhancers – cell-based, MELAS cybrids, Rieske KO mouse fibroblasts, CellTiter-Glo, primary screen (AID 1508586;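 active means mean z-score across replicates of 1.96 or higher in either the MELAS or the Rieske mutant cell line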;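 further: z relative to plate mean and SD of compound and empty wells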); settings: low glucose
[18] = target: NAD(+) hydrolase SARM1 (Homo sapiens) (UniProt Q6SZW1); assay: blocking NAD cleavage by SARM1 SAM-TIR – cell lysate, NAD-Glo luminescence (AID 1508614;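 active means compound whose remaining NAD level is above about 45 nM, limit read from the data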); settings: SAM-TIR HEK293T lysate NADase, at 1 µM, stronger effect = higher value
[19] = target: Mitogen-activated protein kinase 7 (Homo sapiens) (UniProt Q13164); assay: Gal4-ERK5 driven luciferase induction – cell-based, HTS, primary screen (AID 1508626;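 active means luciferase signal above three times the same-plate solvent-only control wells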;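 further: luciferase driven by Gal4-ERK5 fusion binding five Gal4 sites before minimal TATA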); settings: HeLa Gal4-ERK5 transactivation, 18 h, at 5 µM, stronger effect = higher value
[20] = measured here: epithelial PC-3E GFP cell survival
[21] = measured here: mesenchymal TEM4-18 mCherry cell survival
[22] = stronger effect = lower value, cell number ratio, induced over uninduced
[23] = measured here: relative caspase fold change +Dox/-Dox
[24] = measured here: total cells with miR-34 induction, stronger effect = lower value
[25] = measured here: total cells without miR-34 induction
[26] = MELAS cybrid survival, CellTiter-Glo 48 h, stronger effect = higher value
[27] = Rieske KO mouse fibroblast survival, CellTiter-Glo 72 h

6-phosphogluconate dehydrogenase, decarboxylating (Homo sapiens), sequence (P52209 whole entry, looked up): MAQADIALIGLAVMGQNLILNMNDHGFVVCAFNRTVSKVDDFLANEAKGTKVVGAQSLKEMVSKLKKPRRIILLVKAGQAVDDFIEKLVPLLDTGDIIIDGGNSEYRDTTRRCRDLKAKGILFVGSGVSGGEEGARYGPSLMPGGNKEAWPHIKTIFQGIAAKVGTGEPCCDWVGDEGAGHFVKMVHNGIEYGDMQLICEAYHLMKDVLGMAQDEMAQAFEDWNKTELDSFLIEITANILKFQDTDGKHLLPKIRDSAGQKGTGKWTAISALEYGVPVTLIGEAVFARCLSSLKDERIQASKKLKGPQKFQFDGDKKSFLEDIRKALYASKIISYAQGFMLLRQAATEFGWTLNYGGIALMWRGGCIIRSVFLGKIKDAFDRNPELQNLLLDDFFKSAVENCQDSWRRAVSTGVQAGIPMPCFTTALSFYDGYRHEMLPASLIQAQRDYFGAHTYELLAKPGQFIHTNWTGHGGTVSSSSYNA
Mitogen-activated protein kinase 7 (Homo sapiens), sequence (Q13164 whole entry, looked up, the tested form may be a part): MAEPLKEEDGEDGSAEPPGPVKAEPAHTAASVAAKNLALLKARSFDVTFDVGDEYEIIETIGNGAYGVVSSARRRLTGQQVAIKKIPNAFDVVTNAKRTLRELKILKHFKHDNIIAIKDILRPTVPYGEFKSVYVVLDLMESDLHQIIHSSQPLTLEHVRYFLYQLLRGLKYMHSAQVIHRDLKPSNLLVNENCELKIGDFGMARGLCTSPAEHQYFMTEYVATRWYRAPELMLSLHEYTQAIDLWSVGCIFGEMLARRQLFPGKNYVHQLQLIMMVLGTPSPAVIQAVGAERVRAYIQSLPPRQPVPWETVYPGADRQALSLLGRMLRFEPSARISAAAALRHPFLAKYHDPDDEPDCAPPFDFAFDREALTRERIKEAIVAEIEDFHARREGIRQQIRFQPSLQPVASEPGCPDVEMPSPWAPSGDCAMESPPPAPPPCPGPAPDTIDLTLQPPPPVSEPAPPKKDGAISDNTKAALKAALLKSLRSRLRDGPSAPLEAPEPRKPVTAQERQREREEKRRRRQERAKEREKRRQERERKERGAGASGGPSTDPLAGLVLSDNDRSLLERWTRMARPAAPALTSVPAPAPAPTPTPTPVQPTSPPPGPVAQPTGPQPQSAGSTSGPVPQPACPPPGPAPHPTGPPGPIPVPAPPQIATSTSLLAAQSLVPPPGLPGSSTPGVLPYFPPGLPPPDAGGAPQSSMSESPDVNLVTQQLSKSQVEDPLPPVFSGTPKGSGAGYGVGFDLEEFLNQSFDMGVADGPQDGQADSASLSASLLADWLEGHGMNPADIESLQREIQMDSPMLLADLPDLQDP
NAD(+) hydrolase SARM1 (Homo sapiens), sequence (Q6SZW1 whole entry, looked up, the tested form may be a part): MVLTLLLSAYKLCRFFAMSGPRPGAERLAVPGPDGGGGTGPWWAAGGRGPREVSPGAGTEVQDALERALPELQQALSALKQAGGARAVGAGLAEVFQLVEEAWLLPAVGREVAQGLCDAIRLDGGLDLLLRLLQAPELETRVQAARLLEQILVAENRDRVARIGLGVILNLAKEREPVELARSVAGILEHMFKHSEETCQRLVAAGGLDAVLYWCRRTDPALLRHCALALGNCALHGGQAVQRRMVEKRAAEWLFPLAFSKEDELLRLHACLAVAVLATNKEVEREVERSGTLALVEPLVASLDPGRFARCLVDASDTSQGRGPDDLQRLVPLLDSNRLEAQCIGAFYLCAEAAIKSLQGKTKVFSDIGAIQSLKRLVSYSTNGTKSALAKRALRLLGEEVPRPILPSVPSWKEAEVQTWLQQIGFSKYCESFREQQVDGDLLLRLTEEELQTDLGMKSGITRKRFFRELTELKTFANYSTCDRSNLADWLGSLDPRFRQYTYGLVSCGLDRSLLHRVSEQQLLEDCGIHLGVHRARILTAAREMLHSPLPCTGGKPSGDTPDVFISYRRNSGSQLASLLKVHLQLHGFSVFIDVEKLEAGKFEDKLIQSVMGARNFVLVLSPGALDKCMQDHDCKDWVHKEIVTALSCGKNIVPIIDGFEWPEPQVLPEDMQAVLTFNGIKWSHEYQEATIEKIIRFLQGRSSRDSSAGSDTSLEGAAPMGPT

Cn1c(=O)[nH]c2ncn(C)c2c1=O
inhibition [1]: 15.7%
score [2]: 1.32
rescue above control [3]: -11.3
cytochrome c release ratio [4]: 1.26
inhibition of aggregation [5]: 52.4%
glutamate uptake change [6]: 1.28%
inclusion score [7]: 2
aggregation suppression score [8]: 1.3
period change [9]: -0.1 h (inactive)
inhibition [10]: -3% (inactive)
inhibition [11]: -14.1% (inactive)
red/green cell ratio (normalised) [12]: 0.89 (inactive)
normalised cell number [12, 20]: 1.01
normalised cell number [12, 21]: 0.9
fold change [13, 22]: 0.988 (inactive)
fold change [13, 23]: 1.17
cell count [13, 24]: 9800
cell count [13, 25]: 9920
outcome [14]: inactive
z-score [15]: 0.31 (inactive)

Nc1nc(/C(=C/CC(=O)O)C(=O)N[C@@H]2C(=O)N3C(C(=O)O)=CCS[C@H]23)cs1
parasite load remaining [16]: 145% (inactive) and 53% (inactive)
viability [16]: 95.5% and 96.5%
inhibition [11]: -3.19% (inactive)
red/green cell ratio (normalised) [12]: 1.05 (inactive)
normalised cell number [12, 20]: 0.96
normalised cell number [12, 21]: 1
fold change [13, 22]: 0.926 (inactive)
fold change [13, 23]: 1.29
cell count [13, 24]: 12000
cell count [13, 25]: 13000
z-score [17, 26]: -0.448 (inactive)
z-score [17, 27]: -1.4
remaining NAD [18]: 10 nM (inactive)
luciferase signal [19]: 40 AU (inactive)

Cc1cc(C(C)(C)CC(C)(C)C)ccc1OCCOCC[N+](C)(C)Cc1ccccc1
inhibition [1]: -7.8%
score [2]: -0.1
rescue above control [3]: 0
cytochrome c release ratio [4]: 6.77
inhibition of aggregation [5]: 63.9%
glutamate uptake change [6]: 10.8%
aggregation suppression score [8]: -0.0187
parasite load remaining [16]: 26.8% (inactive) and 101% (inactive) and 11.6% (inactive)
viability [16]: 87.1% and 82% and 145%
inhibition [11]: 18.8% (inactive)
red/green cell ratio (normalised) [12]: 1.11 (inactive)
normalised cell number [12, 20]: 0.89
normalised cell number [12, 21]: 0.98
fold change [13, 22]: 0.811 (inactive) and 0.9 (inactive)
fold change [13, 23]: 1.18 and 1.77
cell count [13, 24]: 1940 and 8590
cell count [13, 25]: 2400 and 9540
z-score [17, 26]: -1.41
z-score [17, 27]: 2.46
remaining NAD [18]: 10 nM (inactive)
luciferase signal [19]: 116 AU (inactive)
